Test results published in PubChem BioAssay AID1347420 (Sanford-Burnham Center for Chemical Genomics, 2020).
About 980 (75%) of roughly 1,300 compounds were called active. Inconclusive results (about 4%) are left out. This is one part of the list. Values without a mark were called inactive.

The molecules below were run against Sulfhydryl oxidase 1 (Homo sapiens) (UniProt O00391) (assay: QSOX1 enzyme inhibitors, primary screen, biochemical, HyperBlu H2O2 luminescence, HTS (AID 1347420; further: values above 100% were filed as inconclusive)). Details: recombinant QSOX1, HyperBlu H2O2 luminescence, at 12.5 µM, hits give high values; active = any value above zero unless noted.
Chain of Sulfhydryl oxidase 1 (Homo sapiens) (O00391 whole entry, looked up): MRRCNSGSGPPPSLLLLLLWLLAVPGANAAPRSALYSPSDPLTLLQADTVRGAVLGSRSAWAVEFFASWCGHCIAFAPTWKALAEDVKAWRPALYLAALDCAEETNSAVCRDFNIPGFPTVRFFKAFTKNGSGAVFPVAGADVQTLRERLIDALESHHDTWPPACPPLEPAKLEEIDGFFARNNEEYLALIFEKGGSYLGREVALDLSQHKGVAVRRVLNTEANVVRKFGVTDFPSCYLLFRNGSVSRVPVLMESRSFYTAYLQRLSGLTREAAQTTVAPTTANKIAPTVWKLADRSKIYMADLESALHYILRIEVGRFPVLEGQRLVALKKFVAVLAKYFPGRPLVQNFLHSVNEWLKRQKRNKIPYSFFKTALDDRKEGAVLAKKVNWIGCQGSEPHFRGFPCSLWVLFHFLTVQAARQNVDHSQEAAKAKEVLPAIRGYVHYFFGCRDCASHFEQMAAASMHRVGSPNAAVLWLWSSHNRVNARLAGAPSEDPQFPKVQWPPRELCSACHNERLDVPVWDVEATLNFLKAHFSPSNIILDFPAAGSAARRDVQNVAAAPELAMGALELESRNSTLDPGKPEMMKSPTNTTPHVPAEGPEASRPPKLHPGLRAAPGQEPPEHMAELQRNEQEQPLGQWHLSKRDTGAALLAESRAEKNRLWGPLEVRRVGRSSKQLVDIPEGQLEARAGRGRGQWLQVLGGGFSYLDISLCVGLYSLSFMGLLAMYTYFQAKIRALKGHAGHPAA
COC[C@H]1OC(=O)c2coc3c2[C@@]1(C)C1=C(C3=O)C2CCC(=O)[C@@]2(C)C[C@H]1OC(C)=O (stereo partly drawn) was tested, and the inhibition was 49.7% (active).
O=C1C=CC(=O)C=C1 was tested, and the inhibition was 16.8% (active).
CC[C@@H](CO)NC(=O)[C@@H]1C=C2c3cccc4[nH]cc(c34)C[C@H]2N(C)C1 was tested, and the inhibition was 24.7% [setting not given] (active).
For Clc1ccc(N2CC3CCC(C2)N3)nn1, the inhibition was 25.6% (active).
In the case of CC(=O)[C@H]1CC[C@H]2[C@@H]3CC[C@H]4C[C@H](O)CC[C@]4(C)[C@H]3C(=O)C[C@]12C, the inhibition is reported as 5% [setting not given] (active).
CCC1(c2ccc(N)cc2)CCC(=O)NC1=O (stereo not drawn) was tested, and the inhibition was 27.6% [setting not given] (active).
With COC(=O)N1CCN(C(=O)Cc2ccc(Cl)c(Cl)c2)C(CN2CCCC2)C1 (stereo not drawn) the inhibition was 13.5% (active).
CCCN1CCC[C@@H]2Cc3nc(N)ncc3C[C@H]21 was tested, and the inhibition was 14.3% (active).
In the case of COc1ccc2c(c1OC)C(=O)O[C@H]2[C@@H]1c2cc3c(cc2CCN1C)OCO3, the inhibition is reported as 12.6% (active).
Molecule CN(C(=O)Cc1ccc(Cl)c(Cl)c1)C(CN1CCCC1)c1cccc(OCC(=O)O)c1 (stereo not drawn) has an inhibition of -2.6%.
With CC(=O)[C@H]1CCC2C3CC[C@H]4C[C@H](O)CC[C@]4(C)C3CC[C@@]21C (stereo partly drawn) the inhibition was 4.6% [setting not given] (active).
CC(N)c1cccc(Cl)c1Cl (stereo not drawn) was tested, and the inhibition was -1%.
O=P1(N(CCCl)CCCl)NCCCO1 (stereo not drawn) was tested, and the inhibition was -3.8%.
With O=c1[nH]c2ccccc2n1CCCN1CCC(n2c(=O)[nH]c3cc(Cl)ccc32)CC1 the inhibition was 4.5% [setting not given] (active).
For COc1ccc2[nH]c3c(c2c1)CCNC3, the inhibition was 40.5% (active).
In the case of Cn1cnc(CCN)c1, the inhibition is reported as 10.9% (active).
With COc1ccc(OC)c(C(O)C(C)N)c1 (stereo not drawn) the inhibition was 10.6% [setting not given] (active).
In the case of CCCCC/C=C\C/C=C\C/C=C\C/C=C\CCCC(=O)NCC(=O)O, the inhibition is reported as 3.4% (active).
Molecule NC(=O)CI has an inhibition of -4.6%.
With Nc1ccc(CCN2CCN(c3cccc(C(F)(F)F)c3)CC2)cc1 the inhibition was 27.1% (active).
With O=C(O)CC[N+](=O)[O-] the inhibition was 12% [setting not given] (active).
For OCc1cnc[nH]1, the inhibition was 3.5% (active).
For Cn1c(CCCC(=O)O)nc2cc(N(CCCl)CCCl)ccc21, the inhibition was 87% (active).
For NC(=O)CN1CC(O)CC1=O (stereo not drawn), the inhibition was 15.4% [setting not given] (active).
In the case of CCCN1CCC[C@@H]2Cc3[nH]ncc3C[C@H]21, the inhibition is reported as 5.1% (active).
C[C@@H]1O[C@@H](O[C@H]2C[C@@H](O)[C@]3(CO)[C@H]4[C@H](O)C[C@]5(C)[C@@H](C6=CC(=O)OC6)CC[C@]5(O)[C@@H]4CC[C@]3(O)C2)[C@H](O)[C@H](O)[C@H]1O was tested, and the inhibition was 2.5% [setting not given] (active).
NC(=O)CN1CCCC1=O was tested, and the inhibition was 1% [setting not given] (active).
In the case of NCCc1c[nH]c2ccccc12, the inhibition is reported as 1.9% [setting not given] (active).
CCC1(C2=NCCN2)Cc2ccccc2O1 (stereo not drawn) was tested, and the inhibition was 0.3% (active).
For CN1CCC(c2c[nH]c3ccc(O)cc23)CC1, the inhibition was 84% (active).
In the case of NC1CCc2cc(O)c(O)cc2C1 (stereo not drawn), the inhibition is reported as 60.4% (active).
For CC1=NN=C(c2ccc(N)cc2)c2cc3c(cc2C1)OCO3, the inhibition was 11% (active).
In the case of NC(N)=NOCC[C@H](N)C(=O)O, the inhibition is reported as -0.8% [setting not given].
